# Assay results from PubChem BioAssay (Tox21).
# Where “and” joins values, the source holds several entries; their conditions need not be identical. Equal entries are not always repeated. Inconclusive results are not listed. Entries that show only a call come without a potency. The source holds several records for some structures; these can differ, active in one and inactive in another. Calls of active or inactive are those of the source. Unless noted, calls follow the shape of the dose curve; as a rule, active = well fitted curve in the direction sought with a large enough effect in the repeat runs; inconclusive = weak or mixed curves; inactive = no such curve, though single readings can be large; an effect the other way counts as inactive or inconclusive.
# Legend:
# [1] = molecular target: Thyrotropin receptor (Homo sapiens) (UniProt P16473); assay: qHTS assay to identify small molecule antagonists of the thyroid stimulating hormone receptor (TSHR) signaling pathway (AID 1259385; calls by dose curve; also: nearly all actives have a fitted effect of over 20% in size)
# Sequence of Thyrotropin receptor (Homo sapiens) (P16473 whole entry, looked up): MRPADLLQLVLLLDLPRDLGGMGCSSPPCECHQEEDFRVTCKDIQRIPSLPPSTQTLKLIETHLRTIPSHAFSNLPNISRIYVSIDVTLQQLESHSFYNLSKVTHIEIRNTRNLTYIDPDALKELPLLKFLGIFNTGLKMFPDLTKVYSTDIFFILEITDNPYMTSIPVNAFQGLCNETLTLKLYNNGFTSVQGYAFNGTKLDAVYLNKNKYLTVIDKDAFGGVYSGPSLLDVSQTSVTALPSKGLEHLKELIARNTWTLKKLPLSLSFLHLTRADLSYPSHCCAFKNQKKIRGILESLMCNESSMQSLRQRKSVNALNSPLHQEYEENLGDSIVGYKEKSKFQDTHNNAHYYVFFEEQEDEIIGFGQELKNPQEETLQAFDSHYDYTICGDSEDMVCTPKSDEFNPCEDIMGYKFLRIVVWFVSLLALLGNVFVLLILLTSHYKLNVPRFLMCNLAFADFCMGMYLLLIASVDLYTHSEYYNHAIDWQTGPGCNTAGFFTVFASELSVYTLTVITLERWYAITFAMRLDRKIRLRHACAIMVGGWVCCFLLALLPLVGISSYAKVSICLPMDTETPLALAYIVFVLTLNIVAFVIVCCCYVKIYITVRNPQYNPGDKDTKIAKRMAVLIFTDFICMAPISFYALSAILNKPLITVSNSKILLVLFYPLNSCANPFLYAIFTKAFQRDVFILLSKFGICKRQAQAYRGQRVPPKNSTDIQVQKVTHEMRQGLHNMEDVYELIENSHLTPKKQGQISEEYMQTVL
# In short: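 TSHR-HEK293 cells were plated and held 18 h at 37C/5% CO2, then given compound plus Ro20-1724 and stimulated with TSH at 1.5 ng/mL final. After 30 min at room temperature, cAMP was detected with cAMP-d2/anti-cAMP-cryptate (1 h) by fluorescence.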
# [2] = qHTS assay to identify small molecule agonists of the estrogen receptor alpha (ER-alpha) signaling pathway in the presence of an antagonist - cell viability counter screen (AID 1259386);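 also: cells exposed to compounds for 22 h at 37 °C before the viability read; nearly all actives have a fitted effect of over 30% in size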; also: potency is read from the fitted curve at half-maximal effect
# In short: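 VM7Luc4E2, stripped-serum pre-culture 5 d; 24hr plating; +ICI-182,780 10.0nM final; cpds 15 conc, 22hr, 37C/5% CO2; CellTiter-Fluor added at 21hr, fluorescence 1hr later.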
# [3] = molecular target: Progesterone receptor (Homo sapiens) (UniProt P06401); assay: qHTS assay to identify small molecule agonists of the progesterone receptor (PR) signaling pathway (AID 1346784; calls by dose curve; also: nearly all actives have a fitted effect of over 30% in size)
# Sequence of Progesterone receptor (Homo sapiens) (P06401 whole entry, looked up): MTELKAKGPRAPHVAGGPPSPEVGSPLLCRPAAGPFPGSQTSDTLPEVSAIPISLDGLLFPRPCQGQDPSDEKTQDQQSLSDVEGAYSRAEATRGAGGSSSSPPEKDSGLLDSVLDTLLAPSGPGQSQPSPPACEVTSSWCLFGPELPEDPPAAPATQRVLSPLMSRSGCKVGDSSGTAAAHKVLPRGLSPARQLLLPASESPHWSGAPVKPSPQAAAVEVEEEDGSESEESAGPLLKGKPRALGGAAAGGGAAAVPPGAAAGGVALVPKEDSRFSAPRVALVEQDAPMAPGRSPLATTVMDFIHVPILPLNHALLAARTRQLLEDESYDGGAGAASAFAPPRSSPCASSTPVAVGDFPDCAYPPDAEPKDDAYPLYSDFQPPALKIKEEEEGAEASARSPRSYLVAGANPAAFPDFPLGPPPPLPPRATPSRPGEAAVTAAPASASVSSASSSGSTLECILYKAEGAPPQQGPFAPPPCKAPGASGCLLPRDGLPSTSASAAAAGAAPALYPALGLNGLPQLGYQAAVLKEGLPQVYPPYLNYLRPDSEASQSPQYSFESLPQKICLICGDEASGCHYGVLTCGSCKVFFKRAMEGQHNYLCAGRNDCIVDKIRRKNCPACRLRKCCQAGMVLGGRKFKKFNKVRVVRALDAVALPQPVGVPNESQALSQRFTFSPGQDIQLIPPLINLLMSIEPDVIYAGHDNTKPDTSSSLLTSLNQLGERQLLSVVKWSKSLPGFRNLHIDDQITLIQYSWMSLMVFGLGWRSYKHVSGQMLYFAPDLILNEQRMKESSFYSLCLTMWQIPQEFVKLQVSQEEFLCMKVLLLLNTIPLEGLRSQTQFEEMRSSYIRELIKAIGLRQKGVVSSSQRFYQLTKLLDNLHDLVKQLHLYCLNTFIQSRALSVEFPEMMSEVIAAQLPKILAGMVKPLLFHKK
# In short: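 PR-UAS-bla HEK 293T cells carrying a UAS-driven beta-lactamase reporter were seeded in medium with 2% charcoal-stripped FBS, preincubated 6 hr at 37C, then exposed to compounds in DMSO for 16 hr; agonism was read by LiveBLAzer B/G FRET fluorescence.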
# [4] = molecular target: Progesterone receptor (Homo sapiens) (UniProt P06401); assay: qHTS assay to identify small molecule antagonists of the progesterone receptor (PR) signaling pathway (AID 1346795; active = well fitted inhibition curve with a large enough effect in the signal ratio in the repeat runs, not every such curve was filed as active; the % refers to the signal ratio; also: potency is read from the fitted curve at half-maximal effect)
# In short: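 PR-UAS-bla HEK293T cells carrying a UAS-driven beta-lactamase reporter were plated in medium with 2% charcoal-stripped FBS and rested 6 hr at 37C. Compounds were added with 1 nM R5020 (final) for 16 hr, then FRET substrate loaded 2 hr at room temperature.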
# [5] = qHTS assay to identify small molecule antagonists of the progesterone receptor (PR) signaling pathway - cell viability counter screen (AID 1346798); also: series mostly up to about 92 µM; nearly all actives have a fitted effect of over 50% in size
# In short: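 PR-UAS-bla HEK293T cells in medium with 2% charcoal-stripped FBS were treated with compounds plus R5020 for 16 hr at 37C. Cell viability was then read by CellTiter-Glo luminescence after 30 min at room temperature in the same wells.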
# [6] = qHTS assay to identify small molecule agonists of the progesterone receptor (PR) signaling pathway - cell viability counter screen (AID 1346799; calls by dose curve; also: nearly all actives have a fitted effect of over 45% in size)
# In short: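 PR-UAS-bla HEK293T cells, 3,000 per well in medium with 2% charcoal-stripped FBS, were preincubated 6 hr at 37C, then exposed to compounds for 16 hr; viability was read as CellTiter-Glo luminescence after 30 min at room temperature.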
# [7] = qHTS assay to identify small molecule antagonists of the TGF-beta/Smad signaling pathway - cell viability counter screen (AID 1346824); also: nearly all actives have a fitted effect of over 50% in size
# In short: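 SBE-bla HEK 293T cells were plated overnight at 37 C, then given compounds in DMSO plus TGF-beta1 (added as 0.25 ng/mL solution) for 5 hr. After the bla read, CellTiter-Glo was added to the same wells and luminescence read after 30 min at room temperature.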
# [8] = qHTS assay to identify small molecule agonists of the TGF-beta/Smad signaling pathway - cell viability counter screen (AID 1346829); also: top concentration of the series differs between compounds; nearly all actives have a fitted effect of over 45% in size
# In short: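 Tox21 qHTS format: SBE-bla HEK 293T cells treated with DMSO-dissolved compounds for 5 hr; CellTiter-Glo luminescence after 30 min at room temperature.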
# [9] = qHTS assay to identify small molecule agonists of the TGF-beta/Smad signaling pathway (AID 1346859; active = well fitted activation curve with a large enough effect in the signal ratio in the repeat runs, not every such curve was filed as active; the % refers to the signal ratio; also: series mostly up to about 77 µM)
# In short: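 HEK 293T cells stably carrying a beta-lactamase reporter driven by the Smad binding element were seeded overnight, exposed to DMSO-dissolved compounds for 5 hr at 37 C, 5% CO2, then loaded with FRET substrate for 2 hr at room temperature.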
# [10] = molecular target: Thyrotropin-releasing hormone receptor (Homo sapiens) (UniProt P34981); assay: qHTS assay to identify small molecule antagonists of the thyrotropin-releasing hormone receptor (TRHR) signaling pathway (AID 1346877; active = well fitted inhibition curve with a large enough effect in the repeat runs, not every such curve was filed as active; also: series mostly up to about 51 µM)
# Sequence of Thyrotropin-releasing hormone receptor (Homo sapiens) (P34981 whole entry, looked up): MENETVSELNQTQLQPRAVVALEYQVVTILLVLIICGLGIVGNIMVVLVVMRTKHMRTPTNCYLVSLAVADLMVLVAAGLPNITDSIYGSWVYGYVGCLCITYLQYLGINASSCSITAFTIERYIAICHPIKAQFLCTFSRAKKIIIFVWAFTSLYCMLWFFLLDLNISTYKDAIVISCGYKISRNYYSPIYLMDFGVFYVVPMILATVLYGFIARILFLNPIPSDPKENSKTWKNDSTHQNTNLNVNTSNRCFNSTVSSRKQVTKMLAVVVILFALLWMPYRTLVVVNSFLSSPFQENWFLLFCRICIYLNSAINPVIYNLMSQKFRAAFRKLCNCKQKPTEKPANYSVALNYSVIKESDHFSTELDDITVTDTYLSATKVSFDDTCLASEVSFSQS
# In short: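 Intracellular calcium fluorescence, read kinetically every second over 3 min, reports TRH-evoked signalling in HEK293 cells carrying TRHR. Test compounds were added 5 min ahead of a 1 nM TRH challenge.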
# [11] = molecular target: Thyrotropin-releasing hormone receptor (Homo sapiens) (UniProt P34981); assay: qHTS assay to identify small molecule agonists of the thyrotropin-releasing hormone receptor (TRHR) signaling pathway (AID 1346891; calls by dose curve; also: series mostly up to about 58 µM)
# In short: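 TRHR-expressing HEK293 cells were plated 18 h at 37 °C/5% CO2, loaded with calcium dye 2 h at 37 °C, then given compound in DMSO; fluorescence was read kinetically for 3 min at 1 s intervals.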
# [12] = Human pregnane X receptor (PXR) small molecule agonists, qHTS cell viability counter screen (AID 1346977); also: nearly all actives have a fitted effect of over 50% in size; also: potency is read from the fitted curve at half-maximal effect
# In short: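 PXR-Luc HepG2 cells in medium with 5% charcoal-stripped FBS were pre-incubated 5hr, then exposed to compounds for 24hr at 37C. Viability was read in the same wells by CellTiter-Fluor fluorescence, reagent added after 23hr with a 1hr incubation.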
# [13] = Caspase-3/7 induction in CHO-K1 cells by small molecules, qHTS cell viability counter screen (AID 1346979); also: nearly all actives have a fitted effect of over 35% in size; also: potency is read from the fitted curve at half-maximal effect
# In short: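 Wild-type CHO-K1 cells were seeded at 1,500 per well, rested 5hr at 37 C, then exposed to compounds in DMSO. After 16hr, CellTiter-Fluor reagent was added and fluorescence read 1hr later as the viability measure.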
# [14] = Caspase-3/7 induction in CHO-K1 cells by small molecules, qHTS assay (AID 1346980); also: nearly all actives have a fitted effect of over 15% in size
# In short: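 Wild-type cells were seeded at 1,500 per well and settled 5 hr at 37 C, 5% CO2, then exposed to DMSO-dissolved compounds for 17 hr. Caspase-Glo 3/7 reagent was added, and luminescence was read after 30min at room temperature.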
# [15] = Caspase-3/7 induction in HepG2 cells by small molecules, qHTS cell viability counter screen (AID 1346981); also: nearly all actives have a fitted effect of over 30% in size; also: potency is read from the fitted curve at half-maximal effect
# In short: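 HepG2, WT, 2,000 cells/well; 5 hr pre-incubation 37 C/5% CO2; compound pin-transferred from DMSO; 16 hr exposure; CellTiter-Fluor, 1 hr; fluorescence read.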
# [16] = molecular target: Nuclear receptor subfamily 1 group I member 2 (Homo sapiens) (UniProt O75469); assay: Human pregnane X receptor (PXR) small molecule agonists, qHTS assay (AID 1346982); also: nearly all actives have a fitted effect of over 35% in size; also: potency is read from the fitted curve at half-maximal effect
# Sequence of Nuclear receptor subfamily 1 group I member 2 (Homo sapiens) (O75469 whole entry, looked up): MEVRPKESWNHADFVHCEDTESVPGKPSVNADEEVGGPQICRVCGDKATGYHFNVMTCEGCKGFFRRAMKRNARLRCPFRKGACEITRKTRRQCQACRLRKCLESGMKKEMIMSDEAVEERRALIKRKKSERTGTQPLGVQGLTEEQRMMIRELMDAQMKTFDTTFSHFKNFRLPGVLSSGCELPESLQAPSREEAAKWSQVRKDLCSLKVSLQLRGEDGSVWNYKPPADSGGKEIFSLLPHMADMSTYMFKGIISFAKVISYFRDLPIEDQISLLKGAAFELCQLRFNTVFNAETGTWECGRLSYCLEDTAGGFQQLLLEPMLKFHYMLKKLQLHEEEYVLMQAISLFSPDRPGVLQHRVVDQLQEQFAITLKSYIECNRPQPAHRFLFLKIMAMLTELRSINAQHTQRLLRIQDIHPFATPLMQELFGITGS
# In short: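 Luciferase signal from ONE-Glo (30 min, room temperature) measured activation of hPXR-driven CYP3A4 reporter expression in PXR-Luc HepG2 cells treated with compounds for 24 hr at 37 C.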
# [17] = Caspase-3/7 induction in HepG2 cells by small molecules, qHTS assay (AID 1346978); also: nearly all actives have a fitted effect of over 15% in size
# In short: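 Wild-type HepG2 cells (2,000/well) were settled 5 h at 37 C, 5% CO2, then exposed to compounds in DMSO for 17 h. Caspase-3/7 activity was read by luminescence 30 min after adding Caspase-Glo 3/7 reagent at room temperature.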
# [18] = molecular target: Nuclear receptor subfamily 1 group I member 2 (Rattus norvegicus) (UniProt Q9R1A7); assay: Rat pregnane X receptor (rPXR) activation by small molecules, qHTS assay (AID 1346983); conditions: rPXR luciferase reporter cells, One-Glo luminescence, 24 h; max activation: stronger effect = higher value; also: nearly all actives have a fitted effect of over 20% in size
# Sequence of Nuclear receptor subfamily 1 group I member 2 (Rattus norvegicus) (Q9R1A7 whole entry, looked up): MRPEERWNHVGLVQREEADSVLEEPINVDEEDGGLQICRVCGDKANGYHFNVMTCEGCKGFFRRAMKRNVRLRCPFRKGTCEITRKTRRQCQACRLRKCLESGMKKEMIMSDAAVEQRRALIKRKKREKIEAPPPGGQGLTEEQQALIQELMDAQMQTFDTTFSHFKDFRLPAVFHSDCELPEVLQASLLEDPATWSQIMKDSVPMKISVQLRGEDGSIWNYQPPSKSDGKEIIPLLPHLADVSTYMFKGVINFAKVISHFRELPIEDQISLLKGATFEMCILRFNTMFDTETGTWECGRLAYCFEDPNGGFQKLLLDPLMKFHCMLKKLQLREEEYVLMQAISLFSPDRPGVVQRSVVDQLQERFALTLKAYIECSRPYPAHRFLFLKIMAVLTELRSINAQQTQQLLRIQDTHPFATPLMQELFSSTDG
# In short: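 Cell-based rPXR luciferase reporter assay, 2,000 cells per well, rested 5hr at 37 C before compound addition in DMSO, then 24 hr at 37 C. One-Glo reagent was added and luminescence read after 30 min at room temperature.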
# [19] = molecular target: Nuclear receptor subfamily 1 group I member 2 (Homo sapiens) (UniProt O75469); assay: CYP3A4 induction through human pregnane X receptor (PXR) by small molecules, qHTS assay (AID 1346984); also: nearly all actives have a fitted effect of over 40% in size
# In short: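 Luminescence readout: luciferase signal after One-Glo (30 min, room temperature), following 3 h at 37C with 3uM final Luciferin-IPA P450 substrate. Cells were DPX-2 (HepG2, PXR/CYP3A4-luc co-transfected) dosed for 24 h.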
# [20] = molecular target: Nuclear receptor subfamily 1 group I member 2 (Homo sapiens) (UniProt O75469); assay: Human pregnane X receptor (PXR) activation by small molecules, qHTS assay (AID 1346985); also: nearly all actives have a fitted effect of over 40% in size
# In short: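 DPX-2 cells (HepG2 co-transfected with a PXR response element and a CYP3A4-promoter luciferase construct) were seeded at 2,000 per well, rested 5 hr at 37C, then exposed to DMSO-dissolved compounds for 24 hr. Activation was read as luciferase luminescence.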
SMILES,outcome [1],Potency [2],Potency [3],Potency [4],Potency [5],Potency [6],Potency [7],Potency [8],outcome [9],outcome [10],Potency [11],Potency [12],Potency [13],Potency [14],Potency [15],Potency [16],Potency [17],max activation [18],outcome [19],outcome [20]
Clc1ccc(Cl)c(Cl)c1Cl,inactive,inactive,inactive,inactive,inactive,inactive,inactive,inactive,inactive,inactive,inactive,inactive,inactive,inactive,inactive,inactive,–,–,–,–
CC(C)(CO)COC(=O)C(C)(C)CO,inactive,inactive,inactive,inactive,inactive,inactive,inactive,inactive,inactive,inactive,inactive,inactive,inactive,inactive,inactive,inactive,–,–,–,–
CC1=C(/C=C/C(C)=C/C=C/C(C)=C/CO)C(C)(C)CCC1,inactive,inactive,inactive,inactive,inactive,inactive,inactive,inactive,inactive,inactive,–,inactive,69.4 µM (active),inactive,inactive,55.1 µM (active) and 32.3 µM (active),inactive,–,–,–
Cc1cc(=O)[nH]c(C(C)C)n1,inactive,inactive,inactive,inactive,inactive,inactive,inactive,inactive,inactive,inactive,–,inactive,inactive,inactive,inactive,inactive,–,–,–,–
Oc1ccc(OCc2ccccc2)cc1,inactive,inactive,inactive,18.9 µM (active),inactive,inactive,inactive,inactive,inactive,inactive,–,inactive,inactive,inactive,inactive,30 µM (active),–,-0.536% (inactive),inactive,–
Cc1ccc(C)c(C)c1,inactive,inactive,inactive,inactive,inactive,inactive,inactive,inactive,inactive,inactive,inactive,inactive,inactive,inactive,inactive,inactive,–,–,–,–
Cc1cc(O)c2c(c1)C(=O)c1cc(O)cc(O)c1C2=O,inactive,15.4 µM (active),inactive,29.9 µM (active) and 27.3 µM (active),inactive,inactive,inactive,inactive,–,inactive,inactive,29.9 µM (active),48.6 µM (active),inactive,26.7 µM (active) and 21.7 µM (active),29.9 µM (active) and 21.7 µM (active),–,–,–,–
Oc1ccc2ccccc2c1,inactive,inactive,inactive,48.6 µM (active),inactive,inactive,inactive,inactive,inactive,–,–,inactive,inactive,inactive,inactive,–,inactive,–,–,–
CC(C)(C)C1CCC(O)CC1 (stereo not drawn),inactive,inactive,inactive,inactive,inactive,inactive,inactive,inactive,inactive,inactive,inactive,inactive,inactive,inactive,inactive,inactive,inactive,–,–,–
O=S(=O)(O)c1cc(S(=O)(=O)O)c2c(N=Nc3ccccc3)c(O)ccc2c1,inactive,61.4 µM (active) and 27.3 µM (active),inactive,inactive,inactive,inactive,inactive,inactive,inactive,inactive,–,39.8 µM (active) and 54.5 µM (active),54.7 µM (active) and 34.4 µM (active),inactive,54.7 µM (active) and 54.5 µM (active),inactive,inactive,–,–,–
OC1CCCC1,inactive,inactive,inactive,inactive,–,inactive,inactive,inactive,inactive,inactive,inactive,inactive,inactive,inactive,inactive,30.6 µM (active) and inactive,inactive,–,–,–
COC(=O)c1ccccc1O,inactive,inactive,inactive,–,inactive,inactive,inactive,inactive,inactive,inactive,–,inactive,inactive,inactive,inactive,34.4 µM (active) and inactive,inactive,-0.564% (inactive),inactive,inactive
CC1Cc2ccccc2N1NC(=O)c1ccc(Cl)c(S(N)(=O)=O)c1 (stereo not drawn),inactive,inactive,inactive,inactive,–,inactive,inactive,inactive,inactive,inactive,–,inactive,inactive,inactive,inactive,30.6 µM (active) and 9.44 µM (active),–,-2.07% (inactive),inactive,inactive
CCCCCCC(C)(C)S,inactive,inactive,inactive,–,inactive,inactive,inactive,inactive,inactive,inactive,–,inactive,inactive,inactive,inactive,30.9 µM (active) and inactive,inactive,–,–,–
C=C(C)C(=O)OCCCCCCCCCCCC,inactive,inactive,inactive,inactive,–,inactive,inactive,inactive,inactive,inactive,–,inactive,inactive,inactive,inactive,inactive,–,–,–,–
